Bioassay records as filed in PubChem.
RORgamma inh: ROR gamma (mouse) transcription inhibition. P51450. Drosophila S2 Gal4-RORgamma UAS-luciferase reporter, 20 h. Potency, µM (titrated, usually from 53.6 µM), without a hit: top-dose activity change, negative = inhibition, usual class: inhibitors. 310,000 tested, 5.4% active. AID 2551; note: % is set by controls: 0 for no effect and ±100 for the full control effect; nearly all actives have a fitted effect of over 60% in size
Target sequence (P51450 whole entry, looked up, the tested form may be a part): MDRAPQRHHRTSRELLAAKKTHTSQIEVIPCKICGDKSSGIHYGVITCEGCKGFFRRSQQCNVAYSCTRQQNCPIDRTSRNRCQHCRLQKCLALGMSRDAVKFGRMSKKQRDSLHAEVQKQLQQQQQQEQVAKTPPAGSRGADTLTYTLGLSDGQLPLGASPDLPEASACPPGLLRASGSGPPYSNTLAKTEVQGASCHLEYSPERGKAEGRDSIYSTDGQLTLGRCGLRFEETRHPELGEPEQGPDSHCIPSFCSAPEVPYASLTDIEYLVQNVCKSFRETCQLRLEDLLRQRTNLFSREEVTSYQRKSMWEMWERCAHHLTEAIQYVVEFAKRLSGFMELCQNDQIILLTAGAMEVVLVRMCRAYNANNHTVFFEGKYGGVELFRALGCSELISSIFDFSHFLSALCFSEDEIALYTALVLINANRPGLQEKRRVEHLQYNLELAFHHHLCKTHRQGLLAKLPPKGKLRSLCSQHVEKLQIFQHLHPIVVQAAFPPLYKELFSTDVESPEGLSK
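Compounds are pin-transferred onto Drosophila Schneider cells expressing a copper-inducible Gal4–ROR gamma transactivation domain fusion. After 1 hr, copper sulfate is added to 700 uM final; luciferase is read 20 hr later.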
BCR signal inh: inhibitors of chronic active B-cell receptor signaling. ABC-DLBCL IkBa-CBG/CBR reporter, luminescence ratio, 4 h. Potency, µM (doses to about 46.1 µM), without a hit: at the highest dose activity change, negative = inhibition, hits mostly inhibitors. 340,000 tested, 0.05% active. AID 493014; active = well fitted inhibition curve with a large enough effect in the signal ratio, with a control signal flat, not every such curve was filed as active; inconclusive = small, poorly fitted or top-dose-only effect, or effect the other way, or a change in a side signal; the % refers to the signal ratio;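 note: plate controls were basal doxycycline-induced cells for no effect and cells given 10 µM MG132 for full effect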
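Concentration-response series (up to 46 uM) were applied to TMD8 dual-reporter cells for 4 h at 37C with doxycycline. Green/red ratio, after filter-overlap correction, defined %Activity; red signal alone was normalised to basal cells and zero luminescence.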
Mito fusion yeast: mitochondrial division inhibition or fusion activation. S. cerevisiae fusion-defective mutant growth rescue, CellTiterGlo 48 h. Potency, µM (highest dose often 46.1 µM), for the others: top-dose growth rescue (activation), actives largely listed as activators. 320,000 tested, 0.23% active. AID 485298; note: % of control where 0% means no effect; nearly all actives have a fitted effect of over 45% in size
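Yeast fusion mutant, YPEG (non-fermentable carbon), compound, 48 h at 37C non-permissive; CellTiterGlo added, 10 min RT, luminescence read. Rescued growth = division inhibition.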
VP16 counter: inhibits Gal4-VP16 luciferase reporter, ROR gamma counter-screen. Drosophila S2 Gal4-VP16 UAS-luciferase, luminescence, 20 h. Potency, µM (doses to about 53.6 µM), inactives show at the highest dose activity, negative = inhibition, hits mostly inhibitors. 310,000 tested, 3.5% active;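 note: Gal4-VP16 expression switched on by copper sulfate through the metallothionein promoter; % is set by controls: 0 for no effect and ±100 for the full control effect; nearly all actives have a fitted effect of over 50% in size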
Integrin act MD: activates integrin-mediated alleviation for muscular dystrophy; alpha7betagal myoblasts, beta-gal FDG fluorescence, 48 h; Potency, µM (top dose mostly 38.3 µM), for the others: top-dose activation, actives largely listed as activators; 350,000 tested, 0.064% active; AID 624291;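 note: 100% = response of the positive control SU9516; nearly all actives have a fitted effect of over 60% in size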
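alpha7betagal+/- myoblasts (passage 13, 250/well) treated 48 h at 37C with compounds at 1:260 dilution of DMSO stock. Lysed, then beta-galactosidase activity read as FDG fluorescence (ex 480/em 540) after 30 min, with pre-read for autofluorescence.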
uPA surface inh: inhibitors of cell surface uPA generation; cell surface uPA generation assay, qHTS; Potency, µM (series often up to 38.3 µM), without a hit: top-dose activity change, negative = inhibition, hits mostly inhibitors; 330,000 tested, 0.31% active; AID 540303; active = well fitted inhibition curve with a large enough effect; inconclusive = small, poorly fitted or top-dose-only effect; inactive = no such curve, though single readings can be large or run the other way; tested in mouse RAW 264.7 cells; note: % is set by controls: 0 for no effect and ±100 for the full control effect; nearly all actives have a fitted effect of over 55% in size
Active calls of the source: *; ? = inconclusive; / = not tested or not shown; ! = not active in a repeat. An excerpt weighted towards active compounds, which were near 5.5% of everything screened. Unless noted, calls come from the whole dose curve; as a rule, active = well fitted curve in the direction sought with a large enough effect; inconclusive = small, poorly fitted or top-dose-only effect, or another doubt; inactive = no such curve, though single readings can be large; an effect the other way counts as inactive or inconclusive. Potency is the fitted concentration of half-maximal effect.

SMILES	RORgamma inh	BCR signal inh	Mito fusion yeast	VP16 counter	Integrin act MD	uPA surface inh
Cc1nn(-c2ccccc2)c2nc(-c3ccncc3)cc(C(=O)NCc3ccco3)c12	8.3%	?	4.5%	-18.5%	-17.9%	0.2%
N#Cc1cccc(-c2nc3cnc(N4CCOCC4)nc3n(Cc3ccc(F)cc3)c2=O)c1	-10.9%	/	/	0.2%	/	/
O=C(NNC(=O)c1cc(-c2ccncc2)nc2ccccc12)c1ccccc1O	/	?	-6.4%	/	-46.0%	1.1%
O=C1NC2=C(C(=O)CCC2)C(c2ccc(OC(F)F)cc2)N1 (stereo not given)	-7.2%	10.6%	13.0%	1.4%	9.6%	-5.1%
COC(=O)c1ccc(C(NC(=O)OCc2ccccc2)/C(C)=C/[C@@H](C)C(=O)NCc2nc3ccccc3s2)cc1 (stereo not given in full)	43.5%	/	/	-1.1%	/	/
CCOC(=O)c1ccc(NC(=S)N2CCSC2c2ccc(Br)cc2)cc1 (stereo not given)	?	?	22.4µM*	?	-46.0%	1.8%
Cc1ccc(N=N/C(=C\O)C(=O)c2ccc(Cl)cc2)cc1	-36.0%	?	4.1%	?	-43.6%	0.4%
Cc1ccoc1C(=O)Nc1cccc2ccccc12	-0.4%	-18.2%	4.4%	?	19.8%	?
c1ccc2sc(-c3ccc4c(c3)OCO4)nc2c1	?	?	2.3%	2.24µM*	-3.1%	-10.6%
COC(=O)CCC(=O)NC(=S)Nc1cc(Cl)ccc1Cl	10µM*	?	-14.3%	?	-7.4%	8.6%
CC(=O)c1c(C)oc2ccc(NS(=O)(=O)c3ccc(O)c(C(=O)O)c3)cc12	19.6%	4.3%	-4.9%	-1.2%	11.5%	3.6%
CCOc1cccc(C(=O)NC(=S)Nc2ccc(N3CCN(CC)CC3)cc2)c1	11.2µM*	-1.0%	-9.9%	?	-22.3%	8.3%
Cc1ccc(S(=O)(=O)CCc2nnc(NC(=O)c3ccccn3)s2)cc1	?	-2.9%	-6.1%	7.08µM*	4.1%	-5.5%
Cc1ccc(-c2cc(=O)c3cc(F)ccc3[nH]2)cc1	15.9%	-1.0%	-0.5%	-2.5%	-8.1%	?
COc1c(Cl)cccc1-c1cn2ccccc2n1	11.2µM*	?	-8.5%	?	27.5%	-7.6%
Cc1cc(C(=O)NC2=NCCS2)cs1	11.2µM*	0.3%	1.5%	?	16.4%	/
COc1cc(CCC(=O)OCC(=O)N(CC(C)C)C2CCS(=O)(=O)C2)cc(OC)c1OC (stereo not given)	/	1.0%	-5.6%	/	14.3%	-7.8%
Clc1ccc(C2C3=C(Nc4ncnn42)c2ccccc2CC3)cc1 (stereo not given)	14.1µM*	1.2%	-5.7%	?	/	/
CCOc1ccc(-c2[nH]ncc2Oc2ccccc2OC)c(O)c1	15.8µM*	-3.1%	?	?	1.0%	9.5%
